Laboratory results as given in PubChem BioAssay (NCI).
Where “and” joins values, the source holds several entries; their conditions need not be identical. Identical values can stand only once. Compounds without any hit were thinned out: in the full panel of roughly 79,000, 15% have a hit. Some compounds were tested as several samples or in several runs, with calls that do not always agree. Calls of active or inactive are those of the source. No stated cut-off is given here; in the data, active means growth inhibition above about 70%; inactive means the rest. Where a SMILES comes first, the peptide text is derived from it. [ ]: non-standard residue; d: D form. ξ: configuration not given here. ξV = CC(C)C(N)C(=O)O

What was measured:
[1] = NCI Yeast Anticancer Drug Screen. Data for the rad50 strain (AID 155);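 further: 0% = growth of vehicle-only cultures of the same strain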; settings: S. cerevisiae rad50 strain growth inhibition, stronger effect = higher value
In short: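 Vehicle-treated cultures provide the reference for the growth inhibition reported for compound-exposed, repair-deficient yeast.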

[2] = NCI Yeast Anticancer Drug Screen. Data for the mec2-1 strain (AID 157); settings: S. cerevisiae mec2-1 strain, stronger effect = higher value
In short: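 Test agents were screened against the mec2-1 yeast strain, with defined DNA repair or cell cycle alteration. Growth was scored as inhibition against vehicle-only controls.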

[3] = NCI Yeast Anticancer Drug Screen. Data for the sgs1 mgt1 strain (AID 161);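 further: 0% = growth of cultures given vehicle only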; settings: S. cerevisiae sgs1 mgt1 strain, stronger effect = higher value
In short: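 Inhibition of yeast growth, normalised to vehicle-treated controls, is reported for a strain bearing genetic alterations in DNA damage repair.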

[4] = NCI Yeast Anticancer Drug Screen. Data for the cln2 rad14 strain (AID 165);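 further: 0% = growth equal to vehicle treated cultures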; settings: S. cerevisiae cln2 rad14 strain, stronger effect = higher value
In short: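 Growth of compound-exposed yeast (cln2 rad14 genotype) measured and expressed as inhibition relative to vehicle.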

[5] = NCI Yeast Anticancer Drug Screen. Data for the bub3 strain (AID 167); settings: S. cerevisiae bub3 mutant strain, stronger effect = higher value
In short: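 Mutant yeast screening strain plus compound; vehicle-treated cultures serve as the 0% inhibition reference.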

[6] = NCI Yeast Anticancer Drug Screen. Data for the mlh1 rad18 strain (AID 175); settings: S. cerevisiae mlh1 rad18 strain growth inhibition, stronger effect = higher value
In short: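 In this whole-cell yeast screen, a strain with altered DNA damage repair is challenged with compound, and its growth is measured against matched vehicle-treated controls.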

[7] = at 5.0 µM (retest, dose inferred, filed as 0.5)
[8] = at 50.0 µM (retest, dose inferred, filed as 5.0)

Measured: growth inhibition

CCCc1cc(=O)oc2c3c(c4c(c12)OC(C)(C)CC4)O[C@@H](C)[C@H](C)[C@H]3O
10.9% (inactive) and 88.7% (active): [4]; at 50.0 µM
16.3% (inactive) and 87.8% (active): [5]; at 50.0 µM
inactive: [1]; [7] 8% | [2]; [7] -20% | [3]; [7] -1% | [4]; [7] 21% | [5]; [7] 0% | [6]; [7] -6%
active: [1]; [8] 90% | [2]; [8] 95% | [3]; [8] 93% | [4]; [8] 94% | [5]; [8] 92% | [6]; [8] 93%
3.65% (inactive) and 89.6% (active): [3]; at 50.0 µM
-6.95% (inactive) and 80.1% (active): [1]; at 50.0 µM
8.05% (inactive) and 85.9% (active): [6]; at 50.0 µM
-18.8% (inactive) and 90% (active): [2]; at 50.0 µM

COc1cc(NCCCCCCC2CCCCN2)c2ncccc2c1 (stereo not drawn)
active: [1]; [8] 81% and 71% | [3]; [8] 71% and 81% | [6]; [8] 89% and 78%
inactive: [1]; [7] 0% and 4% | [2]; [7] -1% | [2]; [8] 47% and 23% | [2]; at 50.0 µM 49.2% and 45.4% | [3]; [7] -7% and 0% | [4]; [7] 5% and 3% | [4]; [8] 27% and 61% | [4]; at 50.0 µM 14.1% and 11.3% | [5]; [7] 1% and 4% | [5]; [8] 54% and 37% | [6]; [7] 3% and 2%
53.4% (inactive) and 71.5% (active): [5]; at 50.0 µM
50.5% (inactive) and 85.7% (active): [1]; at 50.0 µM
40.6% (inactive) and 88% (active): [3]; at 50.0 µM
61% (inactive) and 94.5% (active): [6]; at 50.0 µM

O=C1c2cccc(O)c2C(=O)c2c(O)cccc21
inactive: [1]; [7] 67% | [2]; [7] 28% | [2]; [8] 36% | [2]; at 50.0 µM 38.1% and 42.8% | [3]; [7] 21% | [3]; [8] 50% | [3]; at 50.0 µM 41.6% and 45.6% | [4]; [7] 18% | [4]; [8] 25% | [4]; at 50.0 µM 44.1% and -10.8% | [5]; [7] 24% | [5]; [8] 62% | [5]; at 50.0 µM 42.6% and 39.5% | [6]; [7] 42% | [6]; [8] 66% | [6]; at 50.0 µM 50.4% and 66.1%
active: [1]; [8] 73%
55% (inactive) and 74.8% (active): [1]; at 50.0 µM

CC(=O)Oc1ccc2c(c1)Oc1cc(OC(C)=O)ccc1C21OC(=O)c2ccccc21
30.9% (inactive) and 96.8% (active): [3]; at 50.0 µM
19.5% (inactive) and 99.5% (active): [2]; at 50.0 µM
inactive: [1]; [7] 5% | [1]; [8] 5% | [2]; [7] -3% | [2]; [8] 53% | [3]; [7] 3% | [3]; [8] 36% | [4]; [7] 3% | [4]; [8] 54% | [4]; at 50.0 µM 14.2% and -25.1% | [5]; [7] -1% | [5]; [8] 27% | [6]; [7] 14% | [6]; [8] 24%
24.8% (inactive) and 98.7% (active): [6]; at 50.0 µM
16.8% (inactive) and 98.2% (active): [1]; at 50.0 µM
18.6% (inactive) and 99.5% (active): [5]; at 50.0 µM

Nc1cc(Cl)c(S(=O)(=O)O)cc1Cl
inactive: [1]; [7] 67% | [1]; at 50.0 µM -16.2% and 35.6% | [2]; [7] 18% | [2]; at 50.0 µM -1.25% and -2.55% | [3]; [7] 9% | [3]; at 50.0 µM -1.55% and -2.6% | [4]; [7] -7% | [4]; at 50.0 µM -14% and 39.3% | [5]; [7] 12% | [5]; at 50.0 µM -6.55% and 1.75% | [6]; [7] 28% | [6]; at 50.0 µM 5.2% and 30.6%
active: [1]; [8] 98% | [2]; [8] 98% | [3]; [8] 96% | [4]; [8] 96% | [5]; [8] 98% | [6]; [8] 98%

CC(C)C(NC(=O)CN)C(=O)O (stereo not drawn) (H-Gly-[ξV]-OH)
inactive: [1]; [7] -165% | [1]; [8] -152% | [1]; at 50.0 µM -7.85% and -10.2% and -15.5% | [2]; [7] -46% | [2]; [8] -52% | [2]; at 50.0 µM 3.95% and -7.6% and -21.6% | [3]; [7] -62% | [3]; [8] -64% | [3]; at 50.0 µM -0.15% and -21.6% and -5.05% | [4]; [7] -59% | [4]; [8] -60% | [4]; at 50.0 µM 35.5% and 5.7% and -2.4% | [5]; [7] -75% | [5]; [8] -79% | [5]; at 50.0 µM -31.8% and -8.25% and -5.15% | [6]; [7] -146% | [6]; [8] -116% | [6]; at 50.0 µM 16.8% and -21.9% and -0.65%

C=CCc1c2c(ccc(=O)c1O)-c1c(cc(OC)c(OC)c1OC)CCC2NC(C)=O (stereo not drawn)
inactive: [1]; [7] -3% | [2]; [7] 4% | [2]; at 50.0 µM 60.5% | [3]; [7] -20% | [3]; at 50.0 µM 64.6% | [4]; [7] -12% | [5]; [7] -13% | [5]; at 50.0 µM 53.3% | [6]; [7] 8% | [6]; at 50.0 µM 67%
active: [1]; [8] 94% | [1]; at 50.0 µM 70.3% | [2]; [8] 98% | [3]; [8] 70% | [4]; [8] 93% | [4]; at 50.0 µM 72% | [5]; [8] 97% | [6]; [8] 97%

CC(=O)c1ccc2ccc3ccc(O)cc3c2c1
active: [1]; [8] 97% | [1]; at 50.0 µM 88.5% | [2]; [8] 97% | [2]; at 50.0 µM 80.5% | [3]; [8] 96% | [3]; at 50.0 µM 82.2% | [4]; [8] 97% | [4]; at 50.0 µM 72.8% | [5]; [8] 98% | [5]; at 50.0 µM 90.2% | [6]; [8] 97% | [6]; at 50.0 µM 89.2%
inactive: [1]; [7] 1% | [2]; [7] 11% | [3]; [7] 2% | [4]; [7] -5% | [5]; [7] -27% | [6]; [7] 6%

CCOCc1ccccc1C(O)(c1ccc(OC)cc1)c1ccc(OC)cc1
67% (inactive) and 94.2% (active): [4]; at 50.0 µM
33.4% (inactive) and 72.5% (active): [2]; at 50.0 µM
48.3% (inactive) and 78.8% (active): [1]; at 50.0 µM
60.5% (inactive) and 77.2% (active): [3]; at 50.0 µM
inactive: [1]; [7] 5% and 1% | [1]; [8] 2% and 1% | [2]; [7] 2% and 6% | [2]; [8] 9% and 11% | [3]; [7] 6% and -2% | [3]; [8] 10% and 21% | [4]; [7] 3% and 5% | [4]; [8] 3% and 7% | [5]; [7] 3% and 14% | [5]; [8] 33% and 61% | [6]; [7] 3% and 5% | [6]; [8] -26% and 41%
active: [5]; at 50.0 µM 76.5% and 95.8% | [6]; at 50.0 µM 74% and 82.8%

NC(=O)N/N=C/c1ccc([N+](=O)[O-])o1
47.3% (inactive) and 71.3% (active): [6]; at 50.0 µM
active: [1]; [8] 73%
inactive: [1]; [7] 2% | [1]; at 50.0 µM 32% and 46.6% | [2]; [7] 2% | [2]; [8] 26% | [2]; at 50.0 µM 13.8% and 8.3% | [3]; [7] 4% | [3]; [8] 34% | [3]; at 50.0 µM 56.4% and 48% | [4]; [7] 0% | [4]; [8] 16% | [4]; at 50.0 µM 10.1% and 26.1% | [5]; [7] -3% | [5]; [8] 22% | [5]; at 50.0 µM 10.6% and 51.8% | [6]; [7] 5% | [6]; [8] 50%

CC[N](CC)[Ge]([CH2]C)[CH2]C.C[CH2][Ge]([CH2]C)[CH2]C
active: [1]; [8] 99% | [1]; at 50.0 µM 87% | [2]; [8] 100% | [2]; at 50.0 µM 90.3% | [3]; [8] 99% | [3]; at 50.0 µM 90% | [4]; [8] 98% | [4]; at 50.0 µM 92.5% | [5]; [8] 99% | [5]; at 50.0 µM 90% | [6]; [8] 99% | [6]; at 50.0 µM 92.3%
inactive: [1]; [7] 40% | [2]; [7] 19% | [3]; [7] 32% | [4]; [7] 54% | [5]; [7] 24% | [6]; [7] 37%
